From ChEMBL document CHEMBL2218924, “A broad activity screen in support of a chemogenomic map for kinase signalling research and drug discovery” (Biochem J, 2013) come the findings set out here.

SMILES strings stand for the structures.

Test [1] has as its target Hepatocyte growth factor receptor (Homo sapiens) (UniProt P08581). As to conditions: at 1 µM.
The target is the same in test [2]. As to conditions: at 10 µM.
Test [3] addresses MAP kinase-interacting serine/threonine-protein kinase 2 (Homo sapiens) (UniProt Q9HBH9). The settings on record: at 10 µM.
Test [4] concerns the target T1, Muscle, skeletal receptor tyrosine-protein kinase (Homo sapiens) (UniProt O15146).
T1 sequence (whole entry): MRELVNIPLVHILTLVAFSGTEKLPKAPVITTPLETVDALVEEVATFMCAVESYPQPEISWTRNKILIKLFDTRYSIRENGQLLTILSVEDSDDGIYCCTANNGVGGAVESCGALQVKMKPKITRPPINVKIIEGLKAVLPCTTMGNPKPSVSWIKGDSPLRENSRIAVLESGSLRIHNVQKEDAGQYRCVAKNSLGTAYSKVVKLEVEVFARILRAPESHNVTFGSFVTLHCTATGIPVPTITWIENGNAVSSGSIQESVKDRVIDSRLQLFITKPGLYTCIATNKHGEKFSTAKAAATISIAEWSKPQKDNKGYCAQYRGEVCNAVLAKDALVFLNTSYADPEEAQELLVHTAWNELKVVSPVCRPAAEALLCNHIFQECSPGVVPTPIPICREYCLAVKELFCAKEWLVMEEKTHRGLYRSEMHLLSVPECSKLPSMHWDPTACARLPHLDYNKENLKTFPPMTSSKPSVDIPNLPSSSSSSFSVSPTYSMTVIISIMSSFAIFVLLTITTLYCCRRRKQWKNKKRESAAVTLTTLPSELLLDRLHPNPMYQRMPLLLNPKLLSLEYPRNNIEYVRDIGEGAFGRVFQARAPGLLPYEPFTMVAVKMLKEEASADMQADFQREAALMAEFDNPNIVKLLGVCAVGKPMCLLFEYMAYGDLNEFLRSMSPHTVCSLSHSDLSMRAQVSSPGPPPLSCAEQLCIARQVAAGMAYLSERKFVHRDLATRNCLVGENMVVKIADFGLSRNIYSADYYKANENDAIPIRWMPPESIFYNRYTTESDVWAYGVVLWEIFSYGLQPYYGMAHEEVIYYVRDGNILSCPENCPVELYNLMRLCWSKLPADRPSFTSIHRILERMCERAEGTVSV
The settings on record: at 10 µM.

In test [5] the target is T2, Serine/threonine-protein kinase Nek2 (Homo sapiens) (UniProt P51955).
T2 sequence (whole entry): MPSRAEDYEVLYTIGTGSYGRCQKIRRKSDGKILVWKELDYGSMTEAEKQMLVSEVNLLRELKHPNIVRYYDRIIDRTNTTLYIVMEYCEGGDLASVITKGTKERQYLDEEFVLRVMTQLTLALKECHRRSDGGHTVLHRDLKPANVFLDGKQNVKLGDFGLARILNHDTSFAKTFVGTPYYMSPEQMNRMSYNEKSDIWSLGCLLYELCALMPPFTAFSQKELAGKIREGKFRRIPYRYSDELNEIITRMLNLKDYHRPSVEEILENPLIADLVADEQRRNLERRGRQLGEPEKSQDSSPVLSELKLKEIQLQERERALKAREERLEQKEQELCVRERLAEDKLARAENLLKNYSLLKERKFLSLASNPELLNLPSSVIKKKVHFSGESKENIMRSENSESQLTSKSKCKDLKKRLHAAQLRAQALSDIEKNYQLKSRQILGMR
The settings on record: at 1 µM.

For test [6], the target named is T2, Serine/threonine-protein kinase Nek2 (Homo sapiens). As to conditions: at 10 µM.
Test [7] concerns the target T3, Serine/threonine-protein kinase Nek3 (Homo sapiens) (UniProt P51956).
T3 sequence (whole entry): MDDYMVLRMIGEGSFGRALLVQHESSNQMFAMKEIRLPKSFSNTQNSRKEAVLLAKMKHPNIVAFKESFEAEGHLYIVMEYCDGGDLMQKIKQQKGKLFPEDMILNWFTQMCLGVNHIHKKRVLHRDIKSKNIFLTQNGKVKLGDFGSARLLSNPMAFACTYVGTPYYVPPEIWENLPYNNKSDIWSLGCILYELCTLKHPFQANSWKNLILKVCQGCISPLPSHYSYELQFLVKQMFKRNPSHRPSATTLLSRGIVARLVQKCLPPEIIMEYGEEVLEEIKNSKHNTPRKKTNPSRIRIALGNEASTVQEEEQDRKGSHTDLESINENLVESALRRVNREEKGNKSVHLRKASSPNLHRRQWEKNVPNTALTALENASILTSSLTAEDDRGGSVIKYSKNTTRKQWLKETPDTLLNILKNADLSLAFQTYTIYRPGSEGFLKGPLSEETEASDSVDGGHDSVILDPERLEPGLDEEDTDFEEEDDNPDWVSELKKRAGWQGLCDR
As to conditions: at 1 µM.

The target of test [8] is T3, Serine/threonine-protein kinase Nek3 (Homo sapiens). The settings on record: at 10 µM.
Test [9] concerns the target Serine/threonine-protein kinase tousled-like 2 (Homo sapiens) (UniProt Q86UE8). The settings on record: at 1 µM.
For test [10] the target is unchanged. The settings on record: at 10 µM.
For test [11], the target named is T4, Testis-specific serine/threonine-protein kinase 2 (Homo sapiens) (UniProt Q96PF2).
T4 sequence (whole entry): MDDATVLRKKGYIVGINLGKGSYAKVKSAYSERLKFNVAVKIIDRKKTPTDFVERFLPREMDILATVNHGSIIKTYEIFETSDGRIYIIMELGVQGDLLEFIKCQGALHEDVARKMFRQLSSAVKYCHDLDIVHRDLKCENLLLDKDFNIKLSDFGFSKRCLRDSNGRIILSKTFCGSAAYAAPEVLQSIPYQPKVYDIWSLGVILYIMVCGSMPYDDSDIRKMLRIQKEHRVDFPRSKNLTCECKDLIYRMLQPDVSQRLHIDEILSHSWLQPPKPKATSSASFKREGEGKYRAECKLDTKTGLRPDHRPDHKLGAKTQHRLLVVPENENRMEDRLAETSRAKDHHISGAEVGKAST
As to conditions: at 1 µM.

For test [12], the target named is T5, Tyrosine-protein kinase Mer (Homo sapiens) (UniProt Q12866).
T5 sequence (whole entry): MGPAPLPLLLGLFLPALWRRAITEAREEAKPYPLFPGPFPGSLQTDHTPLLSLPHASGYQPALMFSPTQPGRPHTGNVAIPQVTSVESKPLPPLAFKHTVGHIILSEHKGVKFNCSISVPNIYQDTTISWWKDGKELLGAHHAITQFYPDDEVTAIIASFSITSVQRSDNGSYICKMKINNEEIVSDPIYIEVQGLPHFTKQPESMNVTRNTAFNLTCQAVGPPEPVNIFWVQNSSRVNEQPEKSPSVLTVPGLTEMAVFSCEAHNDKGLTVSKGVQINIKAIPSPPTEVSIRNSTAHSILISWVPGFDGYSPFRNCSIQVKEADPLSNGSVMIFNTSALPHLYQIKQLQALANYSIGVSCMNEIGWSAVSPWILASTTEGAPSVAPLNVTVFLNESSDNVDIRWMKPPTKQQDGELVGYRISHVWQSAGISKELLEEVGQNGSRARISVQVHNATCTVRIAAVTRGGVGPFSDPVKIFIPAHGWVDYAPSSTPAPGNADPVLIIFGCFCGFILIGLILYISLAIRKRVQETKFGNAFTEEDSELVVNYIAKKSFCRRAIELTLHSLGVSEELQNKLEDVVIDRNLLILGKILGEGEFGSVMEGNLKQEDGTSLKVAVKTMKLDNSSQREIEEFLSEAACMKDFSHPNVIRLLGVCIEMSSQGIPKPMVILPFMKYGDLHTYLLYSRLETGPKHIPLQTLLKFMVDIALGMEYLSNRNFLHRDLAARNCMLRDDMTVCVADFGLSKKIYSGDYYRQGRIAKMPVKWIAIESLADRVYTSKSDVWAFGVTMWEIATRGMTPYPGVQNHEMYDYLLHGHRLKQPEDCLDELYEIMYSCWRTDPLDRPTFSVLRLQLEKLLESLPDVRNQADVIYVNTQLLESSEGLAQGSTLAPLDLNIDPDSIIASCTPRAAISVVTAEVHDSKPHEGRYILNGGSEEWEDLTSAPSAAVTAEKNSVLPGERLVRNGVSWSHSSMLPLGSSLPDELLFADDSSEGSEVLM
As to conditions: at 1 µM.

The target of test [13] is T5, Tyrosine-protein kinase Mer (Homo sapiens). The settings on record: at 10 µM.
The target of test [14] is MAP kinase-interacting serine/threonine-protein kinase 2 (Homo sapiens) (UniProt Q9HBH9). As to conditions: at 1 µM.
Test [15] concerns the target T1, Muscle, skeletal receptor tyrosine-protein kinase (Homo sapiens). The settings on record: at 1 µM.
Test [16] has as its target T6, Serine/threonine-protein kinase Nek11 (Homo sapiens) (UniProt Q8NG66).
T6 sequence (whole entry): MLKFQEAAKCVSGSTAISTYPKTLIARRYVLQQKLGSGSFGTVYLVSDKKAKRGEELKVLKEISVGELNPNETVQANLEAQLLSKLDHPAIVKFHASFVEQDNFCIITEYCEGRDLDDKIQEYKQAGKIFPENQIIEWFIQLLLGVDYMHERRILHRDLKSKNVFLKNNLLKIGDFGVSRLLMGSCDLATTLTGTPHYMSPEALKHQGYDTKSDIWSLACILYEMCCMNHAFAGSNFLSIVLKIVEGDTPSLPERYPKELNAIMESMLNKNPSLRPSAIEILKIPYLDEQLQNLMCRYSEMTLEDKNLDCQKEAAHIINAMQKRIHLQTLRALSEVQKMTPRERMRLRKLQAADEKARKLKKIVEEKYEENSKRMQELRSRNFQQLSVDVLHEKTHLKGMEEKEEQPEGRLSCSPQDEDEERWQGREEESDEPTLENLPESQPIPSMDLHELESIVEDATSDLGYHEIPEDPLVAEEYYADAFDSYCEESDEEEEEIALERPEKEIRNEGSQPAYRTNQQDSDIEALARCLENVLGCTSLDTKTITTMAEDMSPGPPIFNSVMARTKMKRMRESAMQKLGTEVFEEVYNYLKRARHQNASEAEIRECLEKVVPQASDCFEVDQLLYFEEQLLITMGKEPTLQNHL
The settings on record: at 1 µM.

Test [17] has as its target T6, Serine/threonine-protein kinase Nek11 (Homo sapiens). As to conditions: at 10 µM.
Test [18] has as its target T7, Testis-specific serine/threonine-protein kinase 1 (Homo sapiens) (UniProt Q9BXA7).
T7 sequence (whole entry): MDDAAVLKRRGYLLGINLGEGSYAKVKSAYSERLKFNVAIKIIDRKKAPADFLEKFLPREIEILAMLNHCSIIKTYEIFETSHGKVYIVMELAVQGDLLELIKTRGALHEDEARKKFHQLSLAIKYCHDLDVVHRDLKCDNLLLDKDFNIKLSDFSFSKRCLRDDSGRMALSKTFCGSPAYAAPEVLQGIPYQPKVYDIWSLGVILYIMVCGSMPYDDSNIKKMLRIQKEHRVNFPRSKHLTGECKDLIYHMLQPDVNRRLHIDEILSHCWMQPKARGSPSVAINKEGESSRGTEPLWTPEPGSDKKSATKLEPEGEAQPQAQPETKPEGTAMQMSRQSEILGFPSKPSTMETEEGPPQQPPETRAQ
As to conditions: at 1 µM.

Test [19] addresses T7, Testis-specific serine/threonine-protein kinase 1 (Homo sapiens). The settings on record: at 10 µM.
The target in test [20] is T4, Testis-specific serine/threonine-protein kinase 2 (Homo sapiens). The settings on record: at 10 µM.

Serine/threonine-protein kinase tousled-like 2 (Homo sapiens), sequence (Q86UE8 whole entry, looked up): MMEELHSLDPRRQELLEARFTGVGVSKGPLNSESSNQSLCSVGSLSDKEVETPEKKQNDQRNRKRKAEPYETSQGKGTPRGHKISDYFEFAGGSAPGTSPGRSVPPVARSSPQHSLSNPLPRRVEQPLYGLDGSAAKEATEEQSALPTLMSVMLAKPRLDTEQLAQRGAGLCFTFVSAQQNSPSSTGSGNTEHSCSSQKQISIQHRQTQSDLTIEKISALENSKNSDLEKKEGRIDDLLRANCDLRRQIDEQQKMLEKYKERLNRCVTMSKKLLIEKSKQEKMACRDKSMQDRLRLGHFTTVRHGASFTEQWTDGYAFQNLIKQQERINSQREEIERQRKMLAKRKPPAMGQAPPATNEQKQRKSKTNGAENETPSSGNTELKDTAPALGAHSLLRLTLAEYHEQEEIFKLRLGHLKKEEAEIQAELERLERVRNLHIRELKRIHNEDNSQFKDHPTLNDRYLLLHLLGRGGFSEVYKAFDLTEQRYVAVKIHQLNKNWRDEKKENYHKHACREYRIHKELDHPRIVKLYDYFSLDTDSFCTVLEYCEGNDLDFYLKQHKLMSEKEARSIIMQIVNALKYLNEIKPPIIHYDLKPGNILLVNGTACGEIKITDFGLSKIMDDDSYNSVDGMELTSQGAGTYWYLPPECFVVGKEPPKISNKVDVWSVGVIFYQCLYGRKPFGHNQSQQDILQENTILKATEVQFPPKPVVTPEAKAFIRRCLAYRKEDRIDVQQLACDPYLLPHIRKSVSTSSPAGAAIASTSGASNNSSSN
MAP kinase-interacting serine/threonine-protein kinase 2 (Homo sapiens), sequence (Q9HBH9 whole entry, looked up): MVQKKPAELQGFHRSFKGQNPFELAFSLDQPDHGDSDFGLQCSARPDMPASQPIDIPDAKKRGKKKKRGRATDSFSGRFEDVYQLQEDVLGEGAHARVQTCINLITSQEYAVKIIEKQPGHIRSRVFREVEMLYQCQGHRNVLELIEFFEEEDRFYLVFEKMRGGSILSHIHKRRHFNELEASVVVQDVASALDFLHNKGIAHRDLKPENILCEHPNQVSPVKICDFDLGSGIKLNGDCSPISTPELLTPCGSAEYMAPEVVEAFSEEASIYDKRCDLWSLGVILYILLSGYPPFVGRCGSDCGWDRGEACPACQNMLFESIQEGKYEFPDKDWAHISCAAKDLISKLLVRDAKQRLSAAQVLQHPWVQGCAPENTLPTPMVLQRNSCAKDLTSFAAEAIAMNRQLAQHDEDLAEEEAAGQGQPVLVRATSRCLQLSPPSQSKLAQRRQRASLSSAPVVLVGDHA
Hepatocyte growth factor receptor (Homo sapiens), sequence (P08581 whole entry): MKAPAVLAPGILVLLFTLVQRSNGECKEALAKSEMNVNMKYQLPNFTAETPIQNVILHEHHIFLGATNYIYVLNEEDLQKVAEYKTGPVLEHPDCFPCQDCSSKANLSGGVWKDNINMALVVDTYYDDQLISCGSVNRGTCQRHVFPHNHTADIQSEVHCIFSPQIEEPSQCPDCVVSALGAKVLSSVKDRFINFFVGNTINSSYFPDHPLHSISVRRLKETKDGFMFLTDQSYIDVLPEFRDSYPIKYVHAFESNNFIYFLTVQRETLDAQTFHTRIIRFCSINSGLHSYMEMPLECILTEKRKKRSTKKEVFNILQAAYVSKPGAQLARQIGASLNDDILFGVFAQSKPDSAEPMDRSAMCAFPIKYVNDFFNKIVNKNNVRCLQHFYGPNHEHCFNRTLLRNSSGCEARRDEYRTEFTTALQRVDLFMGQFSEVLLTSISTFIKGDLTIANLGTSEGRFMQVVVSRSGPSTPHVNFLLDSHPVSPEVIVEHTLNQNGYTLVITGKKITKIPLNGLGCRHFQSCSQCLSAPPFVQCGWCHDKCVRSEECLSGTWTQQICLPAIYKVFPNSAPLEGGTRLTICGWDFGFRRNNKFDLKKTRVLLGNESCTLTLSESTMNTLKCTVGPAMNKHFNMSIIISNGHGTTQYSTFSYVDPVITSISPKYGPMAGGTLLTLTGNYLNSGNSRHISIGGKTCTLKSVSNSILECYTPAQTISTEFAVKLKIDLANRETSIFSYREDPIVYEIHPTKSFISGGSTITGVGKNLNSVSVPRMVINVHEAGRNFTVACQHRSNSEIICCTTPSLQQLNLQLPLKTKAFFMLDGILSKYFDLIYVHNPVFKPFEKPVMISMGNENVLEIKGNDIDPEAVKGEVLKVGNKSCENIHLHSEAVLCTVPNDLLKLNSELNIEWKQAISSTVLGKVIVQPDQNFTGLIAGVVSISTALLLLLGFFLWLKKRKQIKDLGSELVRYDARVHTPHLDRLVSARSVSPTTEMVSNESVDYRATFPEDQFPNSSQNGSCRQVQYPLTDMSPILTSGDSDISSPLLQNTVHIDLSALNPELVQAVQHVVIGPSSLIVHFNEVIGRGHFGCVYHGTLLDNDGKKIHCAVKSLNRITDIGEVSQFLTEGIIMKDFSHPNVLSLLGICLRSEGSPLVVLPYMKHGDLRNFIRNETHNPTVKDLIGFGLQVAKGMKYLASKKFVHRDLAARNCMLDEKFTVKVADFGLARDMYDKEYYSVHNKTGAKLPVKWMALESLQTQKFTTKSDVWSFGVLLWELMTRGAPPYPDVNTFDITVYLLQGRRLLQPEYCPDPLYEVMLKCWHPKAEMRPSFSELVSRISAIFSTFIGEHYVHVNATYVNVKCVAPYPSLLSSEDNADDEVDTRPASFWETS

As usually defined, the residual activity is the signal under treatment as a percentage of the control signal. For the compound `COc1ccc2c(c[n+](C)c3c4cc5c(cc4ccc23)OCO5)c1OC`, the residual activity in test [1] amounted to 94%; in test [2], 85%; in test [3], 82%; in test [4], 95%; in test [5], 76%; in test [6] it was 68%. Further, the residual activity in test [7] worked out at 110%; in test [8], 60%; in test [9], 95%; in [10], 92%.
Take `CC(C)n1cnc2c(NCc3ccccc3)nc(NCCCO)nc21`: the residual activity in [11] was 86%.
On the same count and under the same terms, under `Nc1n[nH]c2nnc(-c3c(-c4ccccc4)nn4ccccc34)cc12` stands 104%.
For `Nc1ncnc2c1c(-c1ccc(Oc3ccccc3)cc1)cn2C1CCCC1`, the residual activity in test [11] came out at 86%.
Regarding `O=C(Nc1cccc(Nc2cc(Nc3cccc(C(F)(F)F)c3)ncn2)c1)C1CC1`, the residual activity in test [11] worked out at 91%.
In the case of `COc1cc2ncnc(Nc3ccc(OCc4ccccc4)cc3)c2cc1OC`, the residual activity in test [12] was determined as 64%; in test [13] it was 49%; in test [1], 87%; in [2], 87%; in [14], 90%; in [3], 68%. Moreover, the residual activity in test [15] stood at 118%; in [4], 77%; in test [16], 99%; in test [17], 101%; in test [5] it was 101%; in test [6], 113%. The residual activity in [7] was 90%; in [8], 80%; in test [9], 115%; in test [10], 96%; in test [18], 104%; in [19], 90%. In addition, the residual activity in test [11] turned out to be 107%; in [20] it was 102%.
`COc1cc2ncnc(Nc3ccc(O)c(Br)c3)c2cc1OC`: the residual activity in test [11] came to 93%.
As for `O=c1cc(N2CCNCC2)oc2c(-c3ccccc3)cccc12`, in [11], the residual activity is 92%.
For `N/C(=N\[N+](=O)[O-])N/N=C\c1ccc(-c2cccc([N+](=O)[O-])c2)o1`, the residual activity turned out to be 93% in test [15]; 91% in test [4]; 73% in test [16]; 72% in test [17]; 74% in test [7]; 93% in test [8]. The residual activity was 95% in test [9], 90% in [10], 91% in [11] and 80% in [20].
